Screens deposited in PubChem BioAssay by National Center for Advancing Translational Sciences (NCATS).
Sampled rows, rich in hits. Any-hit rate of the full collection: about 19%.
HT1080 IDH1KD tx – qHTS for induction of synthetic lethality in tumor cells producing 2HG: qHTS for the HT-1080-IDH1KD cell line. HT-1080 IDH1 knockdown viability, ATP luminescence, 48 h. Potency, µM (doses to about 46.1 µM), inactives show top-dose activity, negative = toxicity, hits mostly cytotoxic. 360,000 tested, 2% active. AID 686971, 2013;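 further: 0% = DMSO wells and -100% = cell-free medium wells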
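HT-1080-IDH1KD cells (IDH1 knocked down), 750/well in RPMI with 5% FBS, treated with compound 48 h at 37 degrees C. Viability by CellTiter-Glo luminescence, normalised to DMSO and no-cell wells; concentration-response curves classed.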
HT1080NT lethal – qHTS for induction of synthetic lethality in tumor cells producing 2HG: qHTS for the HT-1080-NT fibrosarcoma cell line | HT-1080-NT fibrosarcoma viability, CellTiter-Glo ATP luminescence, 48 h | 360,000 tested, 1.6% active | AID 686970, 2013 | Potency, µM (titrated, usually from 46.1 µM), inactives show at the highest dose activity, negative = less viability, hits mostly cytotoxic;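 further: NT is the 2HG producing partner of a matched IDH1 knockdown line; 0% = DMSO-treated cells and -100% = media-only wells without cells; nearly all actives have a fitted effect of over 55% in size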
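Fibrosarcoma NT cells, 750 per well in 5% FBS RPMI, were exposed to compound for 48 hours. Viability: CellTiter-Glo luminescence.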
DT40 TDP1 no CPT – qHTS for Inhibitors of human tyrosyl-DNA phosphodiesterase 1 (TDP1): qHTS in cells in absence of CPT | 420,000 tested, 15% active | Potency, µM (series often up to 46.2 µM), without a hit: at the top dose activity change, negative = growth inhibition, most hits filed as inhibitors | DT40 Tdp1-/- hTDP1 cells, no CPT, ATP luminescence, 48 h; further: nearly all actives have a fitted effect of over 55% in size
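Chicken DT40 Tdp1-/- cells complemented with human TDP1, screened without camptothecin (DMSO vehicle only), 400 cells/well. Compounds pin-transferred, cells incubated at 37 °C for at least 48 hr. Growth read as ATP-dependent luminescence (CellTiter-Glo, 30 min at RT).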
TDP1 cell CPT – qHTS for Inhibitors of human tyrosyl-DNA phosphodiesterase 1 (TDP1): qHTS in cells in presence of CPT. chicken DT40 Tdp1-/-;hTDP1 cells + 20 nM CPT, ATP luminescence, 48 h. Potency, µM (top dose mostly 46.2 µM), for the others: at the top dose activity change, negative = growth inhibition, actives largely listed as inhibitors. 420,000 tested, 12% active. AID 686979, 2013; further: nearly all actives have a fitted effect of over 55% in size
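Cell growth measured by CellTiter-Glo luminescence after a minimum 48 h, 37 C compound exposure with 20 nM CPT in Tdp1-knockout DT40 cells stably expressing hTDP1, seeded 400/well; qHTS titration format.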
KB-V1 cytotox – qHTS assay for MDR1-selective chemotherapeutics: Primary screen using the drug-selected MDR subline cells KB-V1. KB-V1 MDR cells viability, CellTiter-Glo, 72 h. Potency, µM (titrated, usually from 46.1 µM), usual class: cytotoxic. 400,000 tested, 3.4% active; further: nearly all actives have a fitted effect of over 60% in size
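Cells of the MDR subline KB-V1 are plated, dosed with compound at multiple concentrations, and incubated 72 h at 37 degrees C; CellTiter-Glo is then added and luminescence read after 10 min.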
KB-3-1 cytotox – qHTS assay for MDR1-selective chemotherapeutics: Primary screen using the parental adenocarcinoma cell KB-3-1 | KB-3-1 viability, CellTiter-Glo ATP luminescence, 72 h | Potency, µM (top dose mostly 46.1 µM), actives largely listed as cytotoxic | 400,000 tested, 1.4% active; further: nearly all actives have a fitted effect of over 60% in size
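KB-3-1 parental drug-naive adenocarcinoma cells in DMEM/10% FBS, incubated 72 h at 37 C with pin-transferred compounds across a concentration series. Viability by CellTiter-Glo luminescence; concentration-response curves fitted after normalization.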
* hit, by the source's call; i = inactive; ? = inconclusive; · = not tested or not shown; ! = not confirmed by another sample; [ ] = another dose, or the depositor's remark. The call rests on the fitted dose curve; in most records, active means well fitted curve in the direction sought with a large enough effect; inconclusive means small, poorly fitted or top-dose-only effect, or another doubt; inactive means no such curve, though single readings can be large; an effect the other way counts as inactive or inconclusive. Unless noted, on the % scale 0 is the no-effect control and ±100 the full control effect; potency means the concentration at half of the fitted maximal effect.

SMILES	HT1080 IDH1KD tx	HT1080NT lethal	DT40 TDP1 no CPT	TDP1 cell CPT	KB-V1 cytotox	KB-3-1 cytotox
N#C/C(=C\c1cc([N+](=O)[O-])ccc1Cl)C(N)=O	?	?	2.9µM*	2.6µM*	i	i
COc1cc(CN2CCC(n3nccc3NC(=O)c3ccccc3OC)CC2)ccc1F	8%	7%	?	?	?	i
O=C(OC(C(=O)Nc1cc(Cl)cc(Cl)c1)c1ccccc1)C1=COCCO1 (stereo not given)	-1%	0%	18µM*	?	?	i
Cc1c(NC(=O)c2cnn3c2NC(c2ccccc2)CC3C(F)(F)F)c(=O)n(-c2ccccc2)n1C (stereo not given)	-19%	-3%	-10%	-21%	i	i
Cc1ccc(NC(=O)N2CCCC2C(=O)Nc2nnc(C(C)C)s2)cc1 (stereo not given)	2%	12%	0%	12%	i	?
CCCc1nc2oc3cc(OC)ccc3c(=O)c2c(=O)n1CCc1ccccc1	18%	1%	23µM*	21µM*	i	i
CN=c1scc(C)n1/N=C/c1cc(Br)c(O)c(OC)c1	-10%	-8%	16µM*	?	i	i
COc1ccc(C(=O)N2CCCC2(C#N)c2ccccc2)cc1[N+](=O)[O-] (stereo not given)	-1%	5%	10µM*	18µM*	i	i
CCCNc1ccc(S(=O)(=O)N(CC)CC)cn1	14%	6%	-90%	16µM*	i	i
CCCCn1cc(S(=O)(=O)c2ccc(CC)cc2)c(=O)c2cc(F)c(N3CCCC(C)C3)cc21 (stereo not given)	·	·	23µM*	23µM*	i	i
O=C(NCC1CCCO1)c1ccc([N+](=O)[O-])s1 (stereo not given)	-13%	-8%	26µM*	13µM*	?	i
OC(COc1ccc2cc(Br)ccc2c1)CN1CCCC1 (stereo not given)	13µM*	-29%[9.24 µM]	23µM*	?	?	?
COc1c(F)c(F)c(C(=O)Nc2ccc(N3CCN(Cc4ccccc4)CC3)cc2)c(F)c1F	?	?	11µM*	16µM*	?	?
CC(Oc1ccc2ccc(=O)oc2c1)C(=O)NC(Cc1c[nH]c2ccc(O)cc12)C(=O)O (stereo not given)	3%	3%	3%	28%	i	i
FC(F)(F)c1cccc(-c2nc3nc(Cl)c(Cl)nc3[nH]2)c1	?	?	2.1µM*	7.3µM*	?	2.6µM*!
COc1ccc(CN2CCOc3ccc(CN4CCC(O)CC4)cc3C2)c(OC)c1OC	·	·	-22%	-22%	·	·
COc1cccc(N2CCN(C(=O)c3cc4c(=O)n(Cc5cccs5)ccc4nc3C)CC2)c1	·	·	?	23µM*	i	i
CC(C)Cc1nnc(NC(=O)CCC(=O)N2CCN(c3ccc(Cl)cc3)CC2)s1	8%	4%	-17%	21µM*	i	i
CC(C)(C)n1nnnc1C(c1cccnc1)N1CCN(C2CCCCC2)CC1 (stereo not given)	20%[9.24 µM]	9%	2%	-1%	i	i
CCN(C(=O)COC(=O)CNC(=O)c1ccc(Cl)cc1Cl)c1c(N)n(Cc2ccccc2)c(=O)[nH]c1=O	8%	7%	14%	-7%	?	?
CCn1c(=O)c(CCC(=O)N2CCN(c3ccccn3)CC2)c(C)c2c(C)nn(-c3cccc(C)c3)c21	12%	15%	?	15µM*	i	i
COCCNc1nc(NC(C)C)nc2ccsc12	21%	30%	-22%	-30%	i	i
COc1ccccc1C1CC(c2c(-c3ccccc3)c3cc(Cl)ccc3[nH]c2=O)=NN1S(C)(=O)=O (stereo not given)	?	26µM*	29µM*	26µM*	?	?
O=C(Cn1ncc2c3ccccc3n(Cc3ccc(Cl)cc3)c2c1=O)N1CCCCCC1	·	·	10µM*	13µM*	i	i
Cc1cc(O)cc2c1O[C@](C)(CCC[C@H](C)CCC[C@H](C)CCCC(C)C)CC2	·	·	-18%	-9%	·	·
SMILES	HT1080 IDH1KD tx	HT1080NT lethal	DT40 TDP1 no CPT	TDP1 cell CPT	KB-V1 cytotox	KB-3-1 cytotox
CC(/C=C/c1ccccc1)=N\NC(=O)CCc1ccccc1	0%	12%	-2%	-14%	i	i
Cc1oc2ccc(O)c(CN(C)Cc3ccccc3)c2c1C(=O)Nc1cccc(C(F)(F)F)c1	·	·	5.2µM*	5.8µM*	·	·
CCn1c(CN2CCCCC2)nc2cc(NC(=O)COc3cc(C)ccc3C(C)C)ccc21	·	·	?	18µM*	i	?
COCCNc1ncnc2ccc(-c3ccccc3C(F)(F)F)cc12	·	·	21µM*	13µM*	·	·
CC(C)NC(=S)N/N=C/c1cccnc1	19%	18%	?	?	i	i
Cc1c(Cl)cccc1NC(=O)Nc1cnccn1	-2%	2%	-5%	-20%	?	16µM*
CSc1ncc(Cl)c(C(=O)N(Cc2ccc(N(C)C)cc2)Cc2ccco2)n1	·	·	7.3µM*	?	i	i
CCn1c(C(=O)N2CCC(C(=O)NCc3ccc(OC)cc3)CC2)cc2sccc21	-8%	-11%	-15%	?	i	i
CCCCc1cc(=O)oc2cc(OCC(=O)N(CC)CC)ccc12	5%	3%	-5%	-14%	7.3µM*	i
CCN(CC)S(=O)(=O)c1cccc(-c2nn(-c3ccccc3)cc2/C=C(\C#N)C(=O)NCc2ccco2)c1	16%	2%	?	?	?	i
CC(=O)N1CCN(Cc2nc3cc(NC(=O)Cn4nc(C)c5ccccc5c4=O)ccc3n2C)CC1	1%	-5%	-32%	7%	i	i
Cc1c(C(=O)N/N=C/c2ccc(-c3ccccc3[N+](=O)[O-])o2)sc(N)c1C#N	?	?	13µM*	16µM*	i	i
CC1CCCN(Cc2csc(N)n2)C1 (stereo not given)	13%	1%	-2%	1%	?	i
CCN1C(=O)/C(=C/c2ccc(N3CCCC3)cc2)NC1=S	-13%	-6%	23µM*	23µM*	i	i
CC(c1ccccc1)n1c(SCC(=O)N2CC(=O)Nc3ccccc32)nc2ccccc2c1=O (stereo not given)	-14%	-14%	21µM*	26µM*	?	?
COc1ccc(CNc2ncnc3ccc(-c4ccoc4)cc23)c(OC)c1	·	·	-26%	?	·	·
O=C(CSc1nc2c(c(=O)n1-c1ccccc1)SCC2)NCC1CCCO1 (stereo not given)	-1%	0%	-14%	18%	i	i
